Positions count from the first letter of the chain named.
Columns and labels:
Assay in all cases: PBM; 200 nM protein, PBS
Settings in all cases: dsDNA, one strand shown
SIX6 [1] = target: T1, SIX6 (Homo sapiens, UniProt O95475 114-200, L167I)
T1 sequence: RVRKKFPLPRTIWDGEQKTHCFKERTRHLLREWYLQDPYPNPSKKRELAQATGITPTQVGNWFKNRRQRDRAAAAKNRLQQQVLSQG

SIX6 [2] = target: T2, SIX6 (Homo sapiens, UniProt O95475 114-200, L143V)
T2 sequence: T1 sequence with L30V, I54L

SIX6 [3] = target: T3, SIX6 (Homo sapiens, UniProt O95475 114-200, H141N)
T3 sequence: T1 sequence with H28N, I54L

SIX6 [4] = target: T4, SIX6 (Homo sapiens, UniProt O95475 114-200, T165P)
T4 sequence: T1 sequence with T52P, I54L

SIX6 [5] = target: T5, SIX6 (Homo sapiens, UniProt O95475 114-200, L167M)
T5 sequence: T1 sequence with I54M

SIX6 [6] = target: T6, SIX6 (Homo sapiens, UniProt O95475 114-200, L143M)
T6 sequence: T1 sequence with L30M, I54L

SIX6 [7] = target: T7, SIX6 (Homo sapiens, UniProt O95475 114-200, L143I)
T7 sequence: T1 sequence with L30I, I54L

SIX6 [8] = target: T8, SIX6 (Homo sapiens, UniProt O95475 114-200, T165G)
T8 sequence: T1 sequence with T52G, I54L

SIX6 [9] = target: T9, SIX6 (Homo sapiens, UniProt O95475 114-200, T139Q)
T9 sequence: T1 sequence with T26Q, I54L

SIX6 [10] = target: T10, SIX6 (Homo sapiens, UniProt O95475 114-200, T165A)
T10 sequence: T1 sequence with T52A, I54L

SIX6 [11] = target: T11, SIX6 (Homo sapiens, UniProt O95475 114-200, L167V)
T11 sequence: T1 sequence with I54V

SIX6 [12] = target: T12, SIX6 (Homo sapiens, UniProt O95475 114-200)
T12 sequence: T1 sequence with I54L

SIX6 [13] = target: T13, SIX6 (Homo sapiens, UniProt O95475 114-200, T165I)
T13 sequence: T1 sequence with T52I, I54L

Row | Sequence | binding signal (SIX6 [1]) | binding signal (SIX6 [2]) | binding signal (SIX6 [3]) | binding signal (SIX6 [4]) | binding signal (SIX6 [5]) | binding signal (SIX6 [6]) | binding signal (SIX6 [7]) | binding signal (SIX6 [8]) | binding signal (SIX6 [9]) | binding signal (SIX6 [10]) | binding signal (SIX6 [11]) | binding signal (SIX6 [12]) | binding signal (SIX6 [13])
1 | CGGTATCA | 11.3 upbm affinity estimate (log intensity, higher = more binding, comparable within an allelic series) | 10.3 upbm affinity estimate (log intensity, higher = more binding, comparable within an allelic series) | 11.3 upbm affinity estimate (log intensity, higher = more binding, comparable within an allelic series) | 9.64 upbm affinity estimate (log intensity, higher = more binding, comparable within an allelic series) | 10.6 upbm affinity estimate (log intensity, higher = more binding, comparable within an allelic series) | 11 upbm affinity estimate (log intensity, higher = more binding, comparable within an allelic series) | 10.4 upbm affinity estimate (log intensity, higher = more binding, comparable within an allelic series) | 11.5 upbm affinity estimate (log intensity, higher = more binding, comparable within an allelic series) | 11.4 upbm affinity estimate (log intensity, higher = more binding, comparable within an allelic series) | 11.3 upbm affinity estimate (log intensity, higher = more binding, comparable within an allelic series) | 11 upbm affinity estimate (log intensity, higher = more binding, comparable within an allelic series) | 11.1 upbm affinity estimate (log intensity, higher = more binding, comparable within an allelic series) | 11 upbm affinity estimate (log intensity, higher = more binding, comparable within an allelic series)
2 | AGTATCAT | 11.5 upbm affinity estimate (log intensity, higher = more binding, comparable within an allelic series) | 10.5 upbm affinity estimate (log intensity, higher = more binding, comparable within an allelic series) | 11.5 upbm affinity estimate (log intensity, higher = more binding, comparable within an allelic series) | 9.89 upbm affinity estimate (log intensity, higher = more binding, comparable within an allelic series) | 10.9 upbm affinity estimate (log intensity, higher = more binding, comparable within an allelic series) | 11 upbm affinity estimate (log intensity, higher = more binding, comparable within an allelic series) | 10.6 upbm affinity estimate (log intensity, higher = more binding, comparable within an allelic series) | 11.5 upbm affinity estimate (log intensity, higher = more binding, comparable within an allelic series) | 11.4 upbm affinity estimate (log intensity, higher = more binding, comparable within an allelic series) | 11.4 upbm affinity estimate (log intensity, higher = more binding, comparable within an allelic series) | 11.3 upbm affinity estimate (log intensity, higher = more binding, comparable within an allelic series) | 11.2 upbm affinity estimate (log intensity, higher = more binding, comparable within an allelic series) | 11.2 upbm affinity estimate (log intensity, higher = more binding, comparable within an allelic series)
3 | GATATCAA | 11.4 upbm affinity estimate (log intensity, higher = more binding, comparable within an allelic series) | 10.5 upbm affinity estimate (log intensity, higher = more binding, comparable within an allelic series) | 11.3 upbm affinity estimate (log intensity, higher = more binding, comparable within an allelic series) | 10 upbm affinity estimate (log intensity, higher = more binding, comparable within an allelic series) | 10.8 upbm affinity estimate (log intensity, higher = more binding, comparable within an allelic series) | 11 upbm affinity estimate (log intensity, higher = more binding, comparable within an allelic series) | 10.3 upbm affinity estimate (log intensity, higher = more binding, comparable within an allelic series) | 11.3 upbm affinity estimate (log intensity, higher = more binding, comparable within an allelic series) | 11.1 upbm affinity estimate (log intensity, higher = more binding, comparable within an allelic series) | 11.3 upbm affinity estimate (log intensity, higher = more binding, comparable within an allelic series) | 11.1 upbm affinity estimate (log intensity, higher = more binding, comparable within an allelic series) | 11.1 upbm affinity estimate (log intensity, higher = more binding, comparable within an allelic series) | 11.1 upbm affinity estimate (log intensity, higher = more binding, comparable within an allelic series)
4 | ATATACAC | 10.9 upbm affinity estimate (log intensity, higher = more binding, comparable within an allelic series) | 10.4 upbm affinity estimate (log intensity, higher = more binding, comparable within an allelic series) | 10.9 upbm affinity estimate (log intensity, higher = more binding, comparable within an allelic series) | 10.1 upbm affinity estimate (log intensity, higher = more binding, comparable within an allelic series) | 10.8 upbm affinity estimate (log intensity, higher = more binding, comparable within an allelic series) | 10.9 upbm affinity estimate (log intensity, higher = more binding, comparable within an allelic series) | 10.4 upbm affinity estimate (log intensity, higher = more binding, comparable within an allelic series) | 11.1 upbm affinity estimate (log intensity, higher = more binding, comparable within an allelic series) | 11 upbm affinity estimate (log intensity, higher = more binding, comparable within an allelic series) | 10.9 upbm affinity estimate (log intensity, higher = more binding, comparable within an allelic series) | 10.7 upbm affinity estimate (log intensity, higher = more binding, comparable within an allelic series) | 10.9 upbm affinity estimate (log intensity, higher = more binding, comparable within an allelic series) | 10.9 upbm affinity estimate (log intensity, higher = more binding, comparable within an allelic series)

From PMC11006913
